Values joined by “and” are separate entries in the source; they are usually repeats but may differ in a detail not shown here. Identical values can stand only once. Among all 360,000 compounds or so, about 3,500 (0.97%) were called active.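 How the source made its calls: active means activation above a per-plate cutoff, the mean activation of sample wells on that plate plus 3 SD (cut at about 8% in these data); inactive means the rest.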 The full list was thinned out, with actives kept by preference. Some compounds were tested as several samples or in several runs, with calls that do not always agree.
target: Melanocortin receptor 4 (Homo sapiens) (UniProt P32245); assay: MC4R agonists recruiting beta-arrestin, primary screen, cell-based, luminescence, agonist arm of biased-ligand search (AID 540308); conditions: U2OS MC4R beta-arrestin complementation, at 8.9 µM, stronger effect = higher value, percent of melanotan II response, DMSO zero
Sequence (P32245 whole entry, looked up): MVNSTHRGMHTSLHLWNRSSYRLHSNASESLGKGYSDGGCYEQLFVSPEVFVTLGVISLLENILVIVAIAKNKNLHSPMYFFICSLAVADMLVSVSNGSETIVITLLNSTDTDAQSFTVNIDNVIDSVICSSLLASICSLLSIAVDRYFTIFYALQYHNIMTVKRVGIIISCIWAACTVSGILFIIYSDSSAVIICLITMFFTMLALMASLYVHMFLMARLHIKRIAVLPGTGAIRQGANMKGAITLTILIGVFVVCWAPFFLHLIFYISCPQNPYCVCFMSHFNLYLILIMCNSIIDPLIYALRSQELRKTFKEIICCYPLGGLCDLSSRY

| SMILES | activation |
| --- | --- |
| CCN1CCN(CCNC(=O)c2ccc(/C=C3/Sc4ccccc4N(Cc4cccc(C)c4)C3=O)cc2)CC1 | 13.8% (active) |
| COc1cc(/C=C2\Oc3ccc(C#Cc4ccc(O)cc4)cc3C2=O)cc(OC)c1 | 10.2% (active) |
| O=C(CC(=O)N/N=C\c1cccc(Cl)c1Cl)NCc1ccccc1 | -2.24% (inactive) |
| OC(c1ccccc1)c1nc(-c2cnc3ccccc3c2)cs1 (configuration not stated) | -1.73% (inactive) |
| O=C1CC(NNc2ccccc2)C(=O)N1c1cccc(Cl)c1 (configuration not stated) | 2.47% (inactive) |
| Cc1cccnc1CC(C)NC(=O)c1cc(COc2cncc(Cl)c2)on1 (configuration not stated) | 0.62% (inactive) |
| CC1(C)CN(Cc2cccnc2)C(=O)[C@H]1CC(=O)Nc1ccc(Br)cc1 | -2.67% (inactive) |
| CCNC(=O)C1(C)CCCN(C(=O)c2c(C)noc2C)C1 (configuration not stated) | 0.77% (inactive) |
| COc1cccc(C(NC(C)=O)c2nc(-c3ccccc3OC)cs2)c1 (configuration not stated) | -0.26% (inactive) |
| COC(=O)c1ccc(NCc2cc(O)ccc2O)cc1 | -1.55% (inactive) |
| NC(N)=Nc1nc(-c2ccccc2)c2cc(Cl)ccc2n1 | 9.69% (active) |
| COc1ccccc1Nc1ncnc2c1oc1ccccc12 | 0.07% (inactive) |
| COc1ccc(OC)c(NC(=O)C2(C)CCN2C(=O)Cc2ccccc2)c1 (configuration not stated) | -0.64% (inactive) |
| CCOC(=O)c1c(NC(=O)C2CCN(S(=O)(=O)c3ccc(Cl)cc3)CC2)sc2c1CCCC2 | 2.72% (inactive) |
| COc1ccccc1NC(=O)Nc1nnc(Cc2ccc(F)cc2)s1 | 13.2% (active) |
| CSc1ncccc1C(=O)Nc1nc2ccc(F)cc2s1 | -1.02% (inactive) |
| O=C(NCc1ccccc1)C1CCCN(S(=O)(=O)c2cccs2)C1 (configuration not stated) | 1.44% (inactive) |
| CCCCN(C=O)c1c(CC)nc2c(OCc3ccccc3C(=O)OC)cccn12 | 0.49% (inactive) |
| COc1c(C)cc(C(O)c2ncc(-c3cccc(C(F)(F)F)c3)[nH]2)cc1C (configuration not stated) | 2.23% (inactive) |
| NS(=O)(=O)c1ccc(NC(=S)Nc2ccc(Br)c(Cl)c2)cc1 | -1.38% (inactive) |
| O=C1N/C(=C/c2cccn2-c2ccccc2)C(=O)N1c1cccc(Cl)c1 | 30.7% (active) |
| CCCCNC(=O)CSc1nc2n[nH]c(C)c2c(=N)n1-c1cccc(Cl)c1C | -1.55% (inactive) |
| O=C(Nc1cccc2cccnc12)c1ccc2sc([C@H]3C[C@H](O)[C@@H](CO)O3)nc2c1 | 0.55% (inactive) |

| SMILES | activation |
| --- | --- |
| Cc1ccc(Cc2cnc(N)s2)o1 | 0.06% (inactive) |
| COc1ccc(NC(=O)CCCC2CCCCC2)c(OC)c1 | -1.23% (inactive) |
| O=C(c1cc(-c2cccc(O)c2)on1)N1CCc2ccccc2C1 | 11.5% (active) |
| O=C(Nc1ccc(Cl)c(C(F)(F)F)c1)C1Cc2c(-c3ccccc3Oc3ccccc3)ccnc2O1 (configuration not stated) | -1.84% (inactive) |
| O=C(NCc1ccc(F)cc1)c1cc(C2CCCCN2C(=O)c2ccccn2)on1 (configuration not stated) | 1.1% (inactive) |
| COc1ccc(Nc2ncnc3sc(-c4ccccc4)cc23)c(OC)c1 | 10.6% (active) |
| COc1cccc(OC)c1C(=O)NC(=S)Nc1ccc(N2CCOCC2)c(Cl)c1 | -1.34% (inactive) |
| CCOC(=O)/C(C#N)=C/c1ccc(OCC(=O)Nc2ccccc2)c(OC)c1 | 8.67% (active) |
| Cc1c(-c2ccccc2)n[nH]c1C(=O)N=Nc1c(O)[nH]c2ccccc12 | 17.7% (active) |
| Cc1cccc(C)c1OC(=O)CSc1nnc(-c2ccccc2)o1 | 15.5% (active) |
| Cc1ccc(-c2csc(SCC(=O)Nc3cc(C)on3)n2)cc1 | 12.5% (active) |
| CC1(C(=O)NCc2cccc3ccccc23)CCN1Cc1ccc(-c2ccccc2)o1 (configuration not stated) | -1.17% (inactive) |
| CCNC(=O)C1CCCN(C(=O)c2ccc(OC)cc2OC)CC1 (configuration not stated) | 0.47% (inactive) |
| O=C(CCCOc1ccccc1)NCc1ccco1 | -0.5% (inactive) |
| O=C(NCc1ccco1)c1cccc(-c2ccc3nncn3c2)c1 | 1.37% (inactive) |
| O=C(NCCCNC(=O)c1ccccc1Cl)c1cnccn1 | 0.85% (inactive) |
| O=C(c1cc(-c2ccc(O)cc2)on1)N1CCOCC1 | -1.26% (inactive) |
| COc1ccc(-n2nnnc2-c2nc3ccccc3s2)cc1 | 9.47% (active) |
| COCCNc1ncnc2c1ncn2[C@H]1CN(Cc2ccc(OC)cc2)C[C@@H](CO)O1 | 0% (inactive) |
| Cc1cccc(NC(=O)CN2CCN(CC(=O)NCC3(N4CCCCC4)CCCCC3)CC2)c1C | -0.84% (inactive) |
| COC(=O)CSc1nnc(-c2cccnc2)o1 | -1.17% (inactive) |
| CCOC(=O)c1c(-c2ccc(C)cc2C)csc1NC(=O)CSc1nnnn1C | 14.8% (active) |
| CC(=O)Nc1ccc(-c2cn3cccnc3n2)cc1 | -2.81% (inactive) |

| SMILES | activation |
| --- | --- |
| CC1(C(=O)Nc2cccc3c2CCCC3)CCN1C(=O)CCc1ccc(Cl)cc1Cl (configuration not stated) | 1.71% (inactive) |
| COc1ccc2oc(=O)cc(-c3cc4ccccc4o3)c2c1 | 8.24% (active) |
| CCc1nc2ccc(C(=O)N(C)Cc3ccco3)cn2c1N(C)C(=O)Cc1ccccc1 | -1.99% (inactive) |
| COc1cccc(NC(=O)C2(C)CCN2Cc2ccccc2Cl)c1 (configuration not stated) | 2.88% (inactive) |
| COCCCNc1ccn2nc(-c3ccc(CC(C)C)cc3)cc2n1 | 1.85% (inactive) |
| CCCCCC(O)c1cccc(OCc2ccc3ccccc3n2)c1 (configuration not stated) | 8.01% (inactive) |
| Cc1c(C(=O)N2CCN(c3ccc(F)cc3)CC2)oc2c1C(=O)CCC2 | -0.69% (inactive) |
| COc1cc(C(O)c2nc(-c3cnn(C)c3)cs2)ccc1F (configuration not stated) | -1.52% (inactive) |
| CC1(Cc2ccccc2C#N)C(=O)Nc2ccc(-c3ccc4[nH]ccc4c3)cc21 (configuration not stated) | -2.44% (inactive) |
| Cc1ccccc1-c1csc(C(O)c2cccc(Cl)c2)n1 (configuration not stated) | -1.62% (inactive) |
| CCOC(=O)c1c(C)oc2cc(Sc3ccccc3)c(O)c(O)c12 | 2.95% (inactive) |
| CCN(CC)S(=O)(=O)c1ccc(OC)c(NC(=O)CCc2c(C)noc2C)c1 | -1.81% (inactive) |
| S=C(NCCCc1cnc[nH]1)NCCCN(Cc1ccc(Cl)c(Cl)c1)c1ccc(Br)cn1 | 17.5% (active) |
| CCc1nc2c(OCCOc3ccccc3)cccn2c1N(C)C(=O)c1cccs1 | 0.14% (inactive) |
| Cc1ccc(/C=N/NC(=O)COc2ccccc2-c2ccccc2)cc1 | 1.38% (inactive) |
| Fc1ccccc1/C=N/Nc1cc(N2CCCCC2)ncn1 | 12.1% (active) |
| O=CNc1cc(-c2ccc(C(=O)N3CCOCC3)cc2)cn2c(-c3ccc(F)cc3)cnc12 | 0.33% (inactive) |
| COc1cc(NC(=O)c2cncc(-c3ccc(C#N)cc3)c2)cc(C(=O)Nc2cccc(C(F)(F)F)c2)c1 | 2.04% (inactive) and 10.5% (active) |
| COC(=O)c1sccc1NN1C(=O)c2ccccc2C1=O | 1.29% (inactive) |
| CC(C)CN1CCC1(C)C(=O)Nc1ccc(OC(F)F)cc1 (configuration not stated) | 0.55% (inactive) |
| Cc1ccc(-c2csc(NC(=O)Cn3[nH]c(=O)c4ccccc4c3=O)n2)cc1 | 16.1% (active) |
| Cc1ccc(CN2C(=O)CCC2C(=O)NCCCN2CCCCC2C)cc1 (configuration not stated) | -0.33% (inactive) |
| COc1ccc(S(=O)(=O)NC(=O)C2(C)CCN2C(=O)c2ccccc2CCc2ccccc2)cc1 (configuration not stated) | -2.22% (inactive) |

| SMILES | activation |
| --- | --- |
| Nc1cccc(-c2cncc(N3CCN(Cc4ccccn4)CC3)n2)c1 | -0.96% (inactive) |
| CCc1ccc(CNC(=O)C2CC(=O)N(CCc3ccc(C)cc3)C2)cc1 (configuration not stated) | -0.56% (inactive) |
| CCc1cc2c(N3CCN(c4nnc(CC)s4)CC3)ncnc2s1 | 1% (inactive) |
| CCCC(=O)N1CCC1(C)C(=O)NCc1ccc(C(C)C)cc1 (configuration not stated) | 1.64% (inactive) |
| Cc1ccc(-n2nc3cc(C)c(NC(=O)c4cccnc4)cc3n2)cc1 | 2.16% (inactive) |
| COc1cc(C#Cc2ccc3cc(CCCO)oc(=O)c3c2)cc(OC)c1 | -2.63% (inactive) |
| Cc1cc(Cl)ccc1-c1nc(NCCN(C)C)nc2ccsc12 | -0.54% (inactive) |
| COC(=O)c1ccc(CN2C(=O)C(Cc3ccccc3)ON=C2c2ncccc2C)o1 (configuration not stated) | 0.08% (inactive) |
| Cc1ccsc1/C=N/NC(=O)Cc1cc(=O)[nH][nH]1 | -1.77% (inactive) |
| CC(=O)c1ccc(NC(=O)c2sc3nc4n(c(=O)c3c2C)CCCCC4)cc1 | -2.88% (inactive) |
| CC1(C)CN(CCc2ccccc2)C(=O)[C@H]1CC(=O)Nc1ccc(Br)cc1 | 1.43% (inactive) |
| CCCOc1ccc(F)cc1-c1cc(C(=O)NCc2ccc(F)cc2)[nH]n1 | 0.57% (inactive) |
| Cc1ccc2nc(-c3ccncc3)cc(C(=O)Nc3ccncc3)c2c1 | 10.5% (active) |
| CCc1nc2ccc(C(=O)Nc3ccc(OC)c(OC)c3)cn2c1N(C)C(=O)c1cccc(OC)c1 | -1.68% (inactive) |
| Cc1nc2c(OCc3cccc(Cl)c3)cccn2c1N(C)CC1CC1 | -0.13% (inactive) |
| Cc1ccoc1C(=O)Nc1cccc(Oc2ccccc2)c1 | 0.82% (inactive) |
| COc1ccc(Br)c(Cn2c(C)c(C(=O)NCc3cccs3)sc2=O)c1 | 0.68% (inactive) |
| COc1ccc(-c2ccc(C(=O)NC(C)C)c3occc23)c(C)c1 | 1.66% (inactive) |
| O=C(COc1ccc2c(c1)CCC2)N1CCN(c2ccc(F)cc2)CC1 | 0.92% (inactive) |
| Cc1ccccc1S(=O)(=O)NC(=O)C1(C)CCN1C(=O)C1(c2ccc(Cl)cc2)CC1 (configuration not stated) | 0.06% (inactive) |
| CCCc1cc(C(=O)Nc2ccc(Cl)cn2)cs1 | 3.75% (inactive) |
| Cc1ccc(-n2c(SCC(=O)NCCC3=CCCCC3)nc3n[nH]c(C)c3c2=N)cc1Cl | 18.2% (active) |
| O=C(NC1CC1)c1cccc(Br)c1 | -2.46% (inactive) |

— PubChem BioAssay AID540308 (The Scripps Research Institute Molecular Screening Center, 2011)
